The record followed here is the antibiotic and cytotoxicity screens of Wong et al. (2023).

The campaign covered roughly 39,000 compounds. About 3,300 (8.5%) were called active. Shown is part of a subset that was picked to be rich in actives.

For this experiment, the system named is HepG2. The experiment can be described thus: cytotoxicity call (relative viability < 0.9). The settings on record: 10 µM.
In the case of `C[C@@H]1CN([C@@H](C)CO)S(=O)(=O)c2ccc(C3=CCCC3)cc2O[C@@H]1CN(C)C(=O)Cc1ccncc1`, the cytotoxicity call is “inactive”.
Consider `C[C@H]1CCCCO[C@@H](CN(C)C(=O)Nc2ccc(C(F)(F)F)cc2)[C@@H](C)CN([C@@H](C)CO)C(=O)c2cc(NS(=O)(=O)c3ccccc3)ccc2O1`, for which the cytotoxicity call is “active”.
In the case of `O=C1CN(c2ccccc2)C=NN1`, the cytotoxicity call was “inactive”.
As for `Cc1ccc(S(=O)(=O)Nc2cccc3c2O[C@@H](CN(C)Cc2ccc(-c4ccccc4)cc2)[C@H](C)CN([C@H](C)CO)C3=O)cc1`, the cytotoxicity call is “inactive”.
Regarding `O=C(O)CN(CCc1ccccc1)CC(=O)O`, the cytotoxicity call is “inactive”.
The same measure for `O=C(Cc1ccc2c(c1)OCO2)N[C@@H]1CCNC[C@H]1O`: “inactive”; for `C[C@H]1CN([C@@H](C)CO)S(=O)(=O)c2ccc(C#Cc3ccncc3)cc2O[C@@H]1CN(C)S(=O)(=O)c1ccc(F)cc1`: “inactive”.
Regarding `C[C@H]1CCCN(C(=O)CCNS(=O)(=O)c2ccc3c(c2)c(=O)n(C)c(=O)n3C)C1`, the cytotoxicity call was “active”.
Consider `O=C(C=Cc1ccc(O)c(O)c1)OC1CC(O)(C(=O)O)CC(O)C1O` (configuration not stated), for which the cytotoxicity call was “inactive”.
On to `O=C(C[C@@H]1CC[C@@H]2[C@H](COC[C@H](O)CN2C(=O)c2ccccn2)O1)NC1CCC1`, for which the cytotoxicity call is “inactive”.
To `C[C@H](CO)N1C[C@H](C)[C@H](CN(C)Cc2ccc(Cl)c(Cl)c2)Oc2ccc(NC(=O)NC3CCCCC3)cc2CC1=O` belongs “inactive”; to `C[C@@H]1CCCCO[C@@H](CN(C)CC2CC2)[C@H](C)CN([C@H](C)CO)C(=O)c2cc(NC(=O)Nc3ccc(C(F)(F)F)cc3)ccc2O1`, “inactive”; to `C[C@@H]1CN([C@@H](C)CO)C(=O)c2cc(C#Cc3ccncc3)cnc2O[C@@H]1CN(C)S(=O)(=O)c1ccccc1F`, “inactive”.
To `C[C@@H]1CCCCO[C@H](CN(C)Cc2ccccc2)[C@H](C)CN([C@@H](C)CO)C(=O)c2cc(NC(=O)Nc3ccccc3)ccc2O1` belongs “inactive”; to `COc1ccc(CN2C[C@@H](C)[C@H](OC)CN(C)C(=O)c3ccc(NC(=O)c4nc5ccccc5s4)cc3OC[C@@H]2C)cc1`, “inactive”; to `COc1ccc(CN(C)C[C@H]2OCCCC[C@H](C)Oc3ccc(NC(=O)Nc4ccc(F)cc4)cc3C(=O)N([C@@H](C)CO)C[C@@H]2C)cc1`, “inactive”.
The same measure for `C[C@@H]1CN([C@H](C)CO)C(=O)c2cc(NS(=O)(=O)c3cccs3)ccc2O[C@H]1CN(C)S(C)(=O)=O`: “inactive”.
As for `COc1ccc(S(=O)(=O)N(C)C[C@H]2OCCCC[C@@H](C)Oc3ccc(NC(=O)Nc4ccc(F)cc4)cc3C(=O)N([C@H](C)CO)C[C@@H]2C)cc1`, the cytotoxicity call is “active”.
As for `Cc1cccc(CN(C)C[C@@H]2Oc3ncc(-c4cccc(C(F)(F)F)c4)cc3C(=O)N([C@H](C)CO)C[C@@H]2C)c1`, the cytotoxicity call was “inactive”.
Consider `C[C@H](CO)N1C[C@H](C)[C@H](CN(C)Cc2cccc(F)c2)OCc2ccccc2-c2c(n(C)c3ccccc23)C1=O`, for which the cytotoxicity call was “active”.
Consider `COCC(=O)Nc1ccc2c(c1)OC[C@H](C)N(C(=O)Cc1ccccn1)C[C@H](C)[C@H](OC)CN(C)C2=O`, for which the cytotoxicity call is “inactive”.
For the compound `COc1ccc(S(=O)(=O)Nc2ccc3c(c2)C(=O)N([C@H](C)CO)C[C@H](C)[C@H](CN(C)C(=O)c2ccccc2)OCCCC[C@H](C)O3)cc1`, the cytotoxicity call is “inactive”.
